Bioassay records: PubChem BioAssay, National Center for Advancing Translational Sciences (NCATS)
HCMV inh: qHTS Assay for inhibitors of the human cytomegalovirus (HCMV); activity change, negative = inhibition, % at 57.5 µM; HFF cells, HCMV-luciferase reporter, 72 h; active compounds read low; AID 1259415, 2018; 4.5% of 410,000 active; in the data active = activity change below about -60%; inconclusive = no clear call, values can overlap the other calls; inactive = above about -39%
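Steps: HFFs plated, 16 h 37C; compounds added; HCMV-luciferase added to MOI 1 PFU/cell; 72 h 37C; OneGlo reagent, 5 min room temperature; luminescence read, normalized to controls.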
LASV entry inh: qHTS for Inhibitors of binding or entry into cells for Lassa Virus; Lassa virus pseudotype entry inhibition, cell reporter; Potency, µM (doses to about 37.9 µM), for the others: at the highest dose activity change, negative = inhibition, actives largely listed as inhibitors; 1.2% of 300,000 active; AID 540256, 2011; calls by dose curve; tested in HEK293 cells; also: potency is read from the fitted curve at half-maximal effect; nearly all actives have a fitted effect of over 50% in size
HCV inh: qHTS Assay for Inhibitors of Hepatitis C Virus (HCV). AID 651820, 2012. 3.4% of 340,000 active. Huh7.5.1 HCVcc-Cre infection, luciferase reporter, 44 h. Potency, µM (top dose mostly 41.8 µM), inactives show at the highest dose activity change, negative = inhibition, most hits filed as inhibitors; active = well fitted inhibition curve with a large enough effect; inconclusive = small, poorly fitted or top-dose-only effect, or another doubt; inactive = no such curve, though single readings can be large or run the other way; also: potency is read from the fitted curve at half-maximal effect
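Cells seeded at 1,000/well and cultured 4 h, then compounds added followed by HCVcc-Cre virus (~0.5 moi). After 44 h further culture, luciferase substrate was added, plates held 15 min at room temperature, and luminescence read for 15 sec.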
Marburg entry inh: qHTS for inhibitors of binding or entry into cells for Marburg Virus; 1.8% of 300,000 active; Potency, µM (highest dose often 37.8 µM), for the others: top-dose activity change, negative = inhibition, most hits filed as inhibitors; Marburg virus pseudotyped entry inhibition, cell reporter; AID 540276, 2011; calls by dose curve; tested in HEK293 cells; also: potency is read from the fitted curve at half-maximal effect
FMDV inh: High Throughput Screening for Foot and Mouth Disease Virus Antivirals | FMDV antiviral cell-based qHTS | Potency, µM (series often up to 57.9 µM), for the others: top-dose activity change, negative = inhibition, hits mostly inhibitors | 1.2% of 410,000 active | AID 1159524, 2015; calls by dose curve; tested in HEK293T cells; also: read-out not given here; potency is read from the fitted curve at half-maximal effect; nearly all actives have a fitted effect of over 45% in size
Numbers without * were called inactive; ? = inconclusive; nt = no result shown; ! = not confirmed by another sample; [ ] = remark or other dose. Only some compounds are listed: those with a hit (about 7.9% of all), similar ones and a draw of the others. % is scaled to controls: 0 for no effect and ±100 for the full control effect.

SMILES	HCMV inh	LASV entry inh	HCV inh	Marburg entry inh	FMDV inh
CCn1c(C)nc2cc(C(=O)NNC(=S)Nc3ccc(Cl)cc3)ccc21	-28	nt	1%	nt	16%
Clc1ccc(-c2cc(C3CCNCC3)[nH]n2)cc1	-5	-22%	?	?	-8%
Cc1cccc(OCC(=O)Nc2ccc(N3CCN(C(=O)c4ccccc4)CC3)cc2)c1C	14	-18%	?	3%	14µM*
C(=NN1CCCCCC1)c1ccc2ccccc2n1	-92*	?	-1%	2.5µM*	100µM*
COc1ccc(CCNC(=O)C(=O)NCC2OCCN2S(=O)(=O)c2ccc3c(c2)OCCO3)cc1OC (centres undefined)	-16	-23%	?	?	-12%
O=C(CCc1nnc2ccc(NCc3ccco3)nn12)N1CCN(c2ccc(F)cc2)CC1	-11	-19%[46.1 µM]	-4%	14%[46.1 µM]	-13%
CO[C@H]1CN(C)C(=O)c2cc(NC(=O)c3cc(C)on3)ccc2OC[C@@H](C)N(C(=O)C2CC2)C[C@H]1C	-7	nt	nt	nt	-17%
Cc1ccc(C(=O)N2CC(C)SC2=Nc2cccc(S(=O)(=O)N(C)C)c2)cc1 (centres undefined)	-30	3.2µM*	-12%	-12%	-19%
COc1ccc(C)cc1S(=O)(=O)N1CCCC(C(=O)N2CCN(c3ccccc3)CC2)C1 (centres undefined)	-69*	nt	?	nt	?
CCOC(=O)C(=Cc1ccc(-c2ccsc2C(=O)OC)o1)C(=O)OCC	-9	7%	?	-11%	32µM*
Cc1c(-c2ccccc2)oc2c(C(=O)N3CCN(c4ccc([N+](=O)[O-])cc4)CC3)cccc2c1=O	-61*	-1%	-27%	-27%	-25%
OC(COC(c1ccc(Cl)cc1)c1ccc(Cl)cc1)CN1CCN(c2ccccn2)CC1 (centres undefined)	11	?	8.9µM*	?	?
O=C(CCCN1C(=O)/C(=C\c2cccs2)SC1=S)Nc1ccccn1	-97*	-28%	25µM*	-11%[46.1 µM]	4%
C=CCSC(=S)NC1CCS(=O)(=O)C1 (centres undefined)	?	-32%	5%	?	13µM*
COc1cc(-c2nc(Cn3nnc(C(=O)Nc4ccccc4C)c3C)c(C)o2)cc(OC)c1OC	-38	-9%[46.1 µM]	nt	?	?
Clc1ccc2nc(N3CCNCC3)nc(-c3ccccc3)c2c1	?	?	10µM*	?	-25%
CC1CN=C(c2cc(Cl)c(N)c(Cl)c2)c2c3ccc(C(F)(F)F)cc3[n+]([O-])n21 (centres undefined)	40	nt	nt	nt	nt
Cc1cc(NC(=O)c2ccccc2Cl)no1	71	?	14%	24%	50%
Cc1cc(F)ccc1NC(=O)CCCN(C)S(=O)(=O)c1ccc(F)cc1	24	?	-28%	4%[46.1 µM]	-14%
Nc1nc2ncc(CNc3ccc(C(=O)NC(CCC(=O)O)C(=O)O)cc3)nc2c(=O)[nH]1 (centres undefined)	nt	nt	nt	nt	13%
COc1ccc(-c2csc(N(CC(C)C)C(=O)c3ccco3)n2)cc1	-35	-51%[46.1 µM]	-3%	?	-13%
Cn1cnnc1SCC(=O)N1N=C2/C(=C/c3ccco3)CCCC2C1c1ccco1 (centres undefined)	-61*	-5%	-21%	-10%	0%
Cc1ccc(CNC(=O)C(=O)NCC2OCCN2S(=O)(=O)c2ccc(C)cc2)cc1 (centres undefined)	nt	?	nt	-29%	-27%
Cc1ccc(/C=C/C(=O)NCCCN2CCN(CCCNC(=O)/C=C/c3ccc(C)cc3)CC2)cc1	-16	9%	?	?	-26%
O=C(CSc1nnc(-c2cccnc2)n1Cc1ccco1)Nc1nc(-c2ccc(F)cc2)cs1	-74*	-7%	25µM*	?	20µM*
SMILES	HCMV inh	LASV entry inh	HCV inh	Marburg entry inh	FMDV inh
NS(=O)(=O)c1ccc(NC(=O)c2ccc(-c3ccccc3)cc2)cc1	?	12%[46.1 µM]	10%	-4%[46.1 µM]	-2%
Cc1cc(-n2c(C)cc(C(=O)CSc3nncn3C(C)C)c2C)no1	-97*	2%	6%	-2%	9%
CCOC(=O)c1cccc(NC(=O)CC(c2cc(OC)c(OC)c(OC)c2)N2Cc3ccccc3C2=O)c1 (centres undefined)	7	-3%[46.1 µM]	nt	nt	37%
COCCCNC(=O)c1nn(-c2ccc(C)cc2)c(=O)n(C)c1=O	-4	6%[46.1 µM]	nt	nt	-15%
COc1ccc2c(c1)C(n1c(C)ccc1C)C(=O)N2Cc1ccc(Cl)nc1 (centres undefined)	-9	nt	nt	nt	nt
CCOC(=O)c1ccc2c(c1)nc(COc1ccc3ccccc3c1)n2CC	-36	?	-21%	4.6µM*	-16%
COc1ccc(CN2CCc3nc(N4CCN(c5ccc(F)cc5)CC4)ncc3C2)c(OC)c1OC	-36	?	nt	nt	20µM*
C/C(=N\NC(=O)CN1CCN(c2ccc(F)cc2)CC1)c1ccco1	4	2%	20%	-24%	-17%
Cc1cccc(CNC(=O)c2cnn(-c3nccc(-c4cc5ccccc5o4)n3)c2C2CC2)n1	nt	nt	nt	nt	-22%
CCOc1ccc2[nH]c3c(NCCO)ncnc3c2c1	48	nt	13%	nt	13%
Cc1cc(C(=O)Nc2cccc(-c3nc(CNC(=O)c4ccc[n+]([O-])c4)c(C)o3)c2)c(C)o1	nt	nt	nt	nt	4%
Cc1cccc(NS(=O)(=O)c2ccc3c(c2)CCN3C(=O)C2CCC2)c1	-66*	?	nt	?	-23%
COc1ccccc1/C=C/c1nc(C#N)c(NCCc2ccccc2)o1	-7	9%[46.1 µM]	nt	3%[46.1 µM]	-6%
COCCCNC(=O)Cn1ccc(N)nc1=O	22	nt	5%	nt	-12%
O=C(O)CCC(=O)c1ccc2sc3ccccc3c2c1	62	-20%[46.1 µM]	29%	10%	15%
Cn1c(N2CCOCC2)c(/C=N/O)c2ccccc21	-10	-22%	7%	23%[46.1 µM]	-22%
C/C(=N\NC(=O)c1cc2ccccc2cc1O)c1ccc(C)o1	-14	0%	-17%	-2%	23%
Cc1nn(C)cc1CN1CCOc2ccc(CN3CCC(Oc4cccnc4)CC3)cc2C1	nt	nt	nt	nt	-6%
CCOC(=O)c1cc2[nH]c3ccccc3c2[n+](-c2ccc([N+](=O)[O-])cc2)c1N	-91*	-9%	11%	?	?
Cc1ccc(C(=O)NCc2ccc(N(C)C)cc2)cc1NC(=O)c1nsc2ccccc12	33	5µM*	nt	nt	1%
CSCC[C@H](NC(=O)OC(C)(C)C)C(=O)N/N=C/c1ccc2nccnc2c1	-23	-12%	8%	3.2µM*	-11%
O=C(c1cc(COc2ccc(F)cc2Cl)on1)N1CCC(c2ccncc2)CC1	-67*	?	13µM*	?	-28%
CCCCN1C(N)=NC[C@@H]1Cc1ccc(O)cc1	16	nt	1%	nt	-16%
